Source: PubChem BioAssay (NCATS)
A number with no mark means an inactive call. Inconclusive results are not listed. Where a call stands in place of a potency, no number is given. Calls of active or inactive are those of the source. The call rests on the fitted dose curve; in most records, active means well fitted curve in the direction sought with a large enough effect; inconclusive means small, poorly fitted or top-dose-only effect, or another doubt; inactive means no such curve, though single readings can be large; an effect the other way counts as inactive or inconclusive.

Molecular target: Luciferin 4-monooxygenase (Photinus pyralis) (UniProt P08659)
Assay: Primary firefly luciferase (FLuc) qHTS assay for identification of artifact compounds. (AID 1845220); further: nearly all actives have a fitted effect of over 60% in size
Details: purified firefly luciferase, luminescence, 5 min; series mostly up to 54.1 µM
Method in brief: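 FLuc 10 nM; luciferin 10 uM; ATP 10 uM; Tris-acetate pH 7.6, Mg-acetate 10 mM; 15 min RT preincubation; 5 min reaction; luminescence.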

| Structure (SMILES) | Potency |
| --- | --- |
| C=C1C[C@]23C[C@H]1CC[C@H]2[C@@]12CC[C@H](O)[C@@](C)(C(=O)O1)[C@H]2[C@@H]3C(=O)O | inactive |
| CC(C)C[C@H](CC(=O)NO)C(=O)N[C@@H](Cc1ccc2ccccc2c1)C(=O)N[C@@H](C)C(=O)NCCN | inactive |
| CCCC(=O)O[C@@H]1[C@@H]2[C@@H](OC(C)=O)[C@]3(C)C(=O)[C@H]4[C@@H](OC(C)=O)C(C)(C)C[C@H]4[C@]3(C)C(=O)[C@@]2(OC(C)=O)C[C@@H]1C | inactive |

Test system: not listed separately
Assay: Primary fluorescence-based thiol-reactive (MSTI) qHTS assay for identification of artifact compounds. (AID 1845221); further: nearly all actives have a fitted effect of over 65% in size; further: potency means the concentration at half of the fitted maximal effect;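 on activity change, negative = thiol reactive: thiol-reactive compounds lower the probe fluorescence signal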
Details: MSTI thiol-reactivity probe, 1 h; series mostly up to 53.8 µM
Method in brief: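 One-hour, room-temperature, dark incubation of compound with 4 uM MSTI in PBS (pH 7.4, 2% DMSO) precedes a fluorescence read at 525 nm excitation, 598 nm emission; Hill-equation fitting yields concentration-response values.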

| Structure (SMILES) | activity change, negative = thiol reactive | Potency |
| --- | --- | --- |
| C[C@@H]1O[C@@H](O[C@@H]2[C@@H](O[C@@H]3O[C@@H](C)[C@H](O[C@@H]4OC[C@H](O)[C@H](O[C@@H]5OC[C@@H](O)[C@H](O)[C@H]5O)[C@H]4O)[C@@H](O[C@@H]4OC[C@](O)(CO)[C@H]4O)[C@H]3O)[C@H](OC(=O)[C@]34CCC(C)(C)C[C@H]3C3=CCC5[C@@]6(C)C[C@H](O)[C@H](O[C@@H]7O[C@H](CO[C@@H]8OC[C@H](O)[C@H](O)[C@H]8O)[C@@H](O)[C@H](O)[C@H]7O)C(C)(C)C6CC[C@@]5(C)[C@]3(C)C[C@H]4O)OC[C@H]2O)[C@H](O)[C@H](O)[C@H]1O (some centres not stated) | 203% [at 11.5 µM] | – |
| Cc1cc(C(=O)Nc2cccc(C(=O)Nc3cccc(C(F)(F)F)c3)c2)on1 | – | inactive |
| COc1ccc2c(OC)c3ccoc3nc2c1OC | – | inactive |
| COc1c2cc(c(O)c1OC)-c1cc(ccc1O)CCC(O)CCCC2 (configuration not stated) | – | inactive |
| O=C1NC(=O)C(c2cn3c4c(cccc24)CCC3)C1c1c[nH]c2ccccc12 (configuration not stated) | – | inactive |
| Cc1cccc(-c2[nH]c(Cc3cccc(C(N)=O)c3)nc2-c2ccc3nccnc3c2)n1 | – | inactive |
| C[C@@H]1C[C@@H](O)[C@@]23CO[C@@H](O)[C@@H]2CCC[C@@H]3[C@@]12C[C@@H](c1ccoc1)OC2=O | – | inactive |
| CC[C@H](NC(=O)[C@H](CS(=O)(=O)CC1CC1)N[C@@H](c1ccc(F)cc1)C(F)(F)F)C(=O)C(=O)NC1CC1 | – | inactive |
| O=C(O)CCCCCC[C@H]1C(=O)NC(=O)N1CC[C@@H](O)C1CCCCC1 | – | inactive |
| CC1(C)CC2=C3C=CC4C5(C)CCC(O)C(C)(C)C5CCC4(C)C3(C)CCC2(C)C(O)C1 (configuration not stated) | – | 11.6 µM (active) |
| COC(=O)c1cc(OC)c(O[C@@H]2O[C@@H](C)[C@H](O)[C@@H](O)[C@H]2O)c(OC)c1 | – | inactive |
| C=CC(C)(O)C(O)CC1C(C)(O)C(O)C(O)C2C(C)(C)CCCC21C (configuration not stated) | – | inactive |
| C=C[C@]1(C)C=C2CCC3C(C)(CCC[C@@]3(C)C(=O)O)C2CC1 (some centres not stated) | – | inactive |
| C/C1=C\CCC2=C[C@@H](OC2=O)c2c(C)coc2C1 | – | 11.9 µM (active) |
| COc1ncc2cc(C(=O)Nc3cc(C(=O)NCc4cccc(Cl)c4)ccc3Cl)c(=O)[nH]c2n1 | – | inactive |
| O=C(c1ccc2nccnc2c1)N1CCCCC1 | – | inactive |
| O=C1Nc2ccccc2C(O)(c2ccccc2)C1O (configuration not stated) | – | inactive |
| C=C1C(=O)O[C@@H]2C[C@H](C)[C@@]3(O)C=C(C(C)=O)[C@]4(CC3C[C@H]12)C(=O)O[C@H]1C[C@@H](C)C(CCC(C)=O)=CC[C@H]14 (some centres not stated) | – | inactive |
| CCn1c(=O)c(-c2ccn[nH]2)cc2c(C)nc(N)nc21 | – | inactive |
| NC(=O)c1cccc(-c2cc(OC(=O)NC3CCCCC3)ccc2O)c1 | – | inactive |

| Structure (SMILES) | activity change, negative = thiol reactive | Potency |
| --- | --- | --- |
| O=C(Nc1ccccc1)N1CCN(Cc2ccc3ccccc3n2)CC1 | – | inactive |
| Cn1nc(C(C)(C)C)cc1C(=O)NC(Cc1cccc(Cl)c1)C(=O)NCC#N (configuration not stated) | – | inactive |
| CCO[C@@H]1OC(=O)C[C@@H]1NC(=O)[C@@H]1CCCN1C(=O)[C@@H](NC(=O)c1ccc(N)c(Cl)c1)C(C)(C)C | – | inactive |
| C[C@@H]1O[C@@H](O[C@H]2[C@@H]3C=CO[C@@H](O[C@@H]4O[C@H](CO)[C@@H](O)[C@H](O)[C@H]4O)[C@@H]3[C@@]3(CO)O[C@@H]23)[C@H](OC(=O)/C=C/c2ccc(O)c(O)c2)[C@H](O)[C@H]1O | – | 0.793 µM (active) |
| COc1ccc(CC2NCCc3c2[nH]c2ccc(C)cc32)cc1OC (configuration not stated) | – | inactive |
| C=C1CCC2C(C)(C(=O)OC)CCCC2(C)C1CCC(C)CC(=O)O (configuration not stated) | – | inactive |
| Cc1cc(-c2cc(O)ccc2Cl)cc2nnc(Nc3ccc(OCCN4CCCC4)cc3)nc12 | – | 3.77 µM (active) |
| CC(C)(O[C@@H]1O[C@H](CO)[C@@H](O)[C@H](O)[C@H]1O)C(OC(=O)/C=C\c1ccc(O)cc1)C(=O)OCc1ccc(O[C@@H]2O[C@H](CO)[C@@H](O)[C@H](O)[C@H]2O)cc1 (some centres not stated) | – | inactive |
| C=C[C@H]1C(O[C@@H]2O[C@H](CO)[C@@H](O)[C@H](O)[C@H]2O)OC=C2C(=O)N3CCc4c([nH]c5ccccc45)C3CC21 (some centres not stated) | – | inactive |
| C=C(C(=O)OC)C1C(O)CC2(C)C(O)CCC(=O)C2C1O (configuration not stated) | – | inactive |
| COc1cc(NC(=O)Nc2cccc(CNC(=O)O[C@H]3CCOC3)c2)ccc1-c1cnco1 | – | inactive |
| C/C=C(\C)C(=O)OCC1OC(OC2OC(COC(=O)/C(C)=C/C)C(OC3OC(CO)C(OC(=O)/C(C)=C/C)C(OC(=O)/C(C)=C/C)C3O)C(O)C2O)C(O)C(O)C1OC1OC(CO)C(OC(=O)/C(C)=C/C)C(OC(=O)/C(C)=C/C)C1O (configuration not stated) | 7.54% [at 11.5 µM] | – |
| C=CC(C)(C)C12C=C(OC)C(=O)N3C(C(C)C)C(=O)NC31N(OC)c1ccccc12 (configuration not stated) | – | inactive |
| CC/C=C\CCO[C@@H]1O[C@H](CO)[C@@H](O)[C@H](O)[C@H]1O | – | 5.97 µM (active) |
| O=C(O)/C=C/c1cc2c(cc1O[C@@H]1O[C@H](CO)[C@@H](O)[C@H](O)[C@H]1O)OCO2 | – | inactive |
| C[C@@H]1O[C@@H](O[C@H]2[C@H](O[C@H]3CC[C@@]4(C)C(CC[C@]5(C)C4C=C[C@]46OC[C@@]7(CCC(C)(C)C[C@H]74)[C@@H](O)C[C@]65C)[C@]3(C)CO)O[C@H](CO)[C@@H](O)[C@@H]2O[C@@H]2O[C@H](CO)[C@@H](O[C@@H]3O[C@@H](C)[C@H](O)[C@@H](O)[C@H]3O)[C@H](O)[C@H]2O)[C@H](O)[C@H](O)[C@H]1O (some centres not stated) | 81.1% [at 11.5 µM] | – |
| C=C1C[C@]23C[C@H]1CC[C@H]2[C@@]12CC[C@H](O)[C@@](C)(C(=O)O1)[C@H]2[C@@H]3C(=O)O | – | inactive |
| CC(C)C[C@H](CC(=O)NO)C(=O)N[C@@H](Cc1ccc2ccccc2c1)C(=O)N[C@@H](C)C(=O)NCCN | – | inactive |
| CCCC(=O)O[C@@H]1[C@@H]2[C@@H](OC(C)=O)[C@]3(C)C(=O)[C@H]4[C@@H](OC(C)=O)C(C)(C)C[C@H]4[C@]3(C)C(=O)[C@@]2(OC(C)=O)C[C@@H]1C | – | inactive |
